# Measured values from PubChem BioAssay (Tox21).
# Several values for one entry are separate records, joined by “and”; a condition that tells them apart may be missing. Equal values may be shown once. Records with an inconclusive call do not appear. Entries that show only a call come without a potency. The source holds several records for some structures; these can differ, active in one and inactive in another. Activity calls are given as the source filed them. Unless noted, calls come from the whole dose curve; as a rule, active = well fitted curve in the direction sought with a large enough effect in the repeat runs; inconclusive = weak or mixed curves; inactive = no such curve, though single readings can be large; an effect the other way counts as inactive or inconclusive.
# Assays:
# [1] = Human pregnane X receptor (PXR) small molecule agonists, qHTS cell viability counter screen (AID 1346977); note: nearly all actives have a fitted effect of over 50% in size; note: potency is the fitted concentration of half-maximal effect
# How it was run: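 After a 5hr pre-incubation, PXR-Luc HepG2 cells received compounds plus positive control in DMSO and were kept 24hr at 37C. Cell viability was quantified by fluorescence from CellTiter-Fluor added for the final hour.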
# [2] = Caspase-3/7 induction in HepG2 cells by small molecules, qHTS assay (AID 1346978); note: nearly all actives have a fitted effect of over 15% in size; note: potency is the fitted concentration of half-maximal effect
# How it was run: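 Wild-type HepG2 cells, 2,000/well, settled 5 hr at 37 C and 5% CO2, then compound-treated for 17 hr; caspase-3/7 activity read by luminescent Caspase-Glo 3/7 after 30 min at room temperature.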
# [3] = Caspase-3/7 induction in CHO-K1 cells by small molecules, qHTS cell viability counter screen (AID 1346979); note: nearly all actives have a fitted effect of over 35% in size; note: potency is the fitted concentration of half-maximal effect
# How it was run: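 Multiplexed with Caspase-Glo 3/7 in CHO-K1 cells, this counter screen added CellTiter-Fluor after 16hr of compound exposure and recorded fluorescence 1hr later.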
# [4] = Caspase-3/7 induction in CHO-K1 cells by small molecules, qHTS assay (AID 1346980); note: nearly all actives have a fitted effect of over 15% in size; note: potency is the fitted concentration of half-maximal effect
# How it was run: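 Wild-type CHO-K1 cells exposed to compounds for 17hr at 37 C, 5% CO2. Caspase-3/7 activity then measured by Caspase-Glo 3/7 luminescence after 30min at room temperature.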
# [5] = Caspase-3/7 induction in HepG2 cells by small molecules, qHTS cell viability counter screen (AID 1346981); note: nearly all actives have a fitted effect of over 30% in size; note: potency is the fitted concentration of half-maximal effect
# How it was run: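 Wild-type HepG2 cells (2,000/well) were allowed to settle for 5 hr at 37 C, 5% CO2, then dosed with compounds in DMSO by pin transfer. After 16 hr at 37 C, CellTiter-Fluor was added and fluorescence read 1 hr later.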
# [6] = biological target: Nuclear receptor subfamily 1 group I member 2 (Homo sapiens) (UniProt O75469); assay: Human pregnane X receptor (PXR) small molecule agonists, qHTS assay (AID 1346982); note: nearly all actives have a fitted effect of over 35% in size; note: potency is the fitted concentration of half-maximal effect
# Sequence of Nuclear receptor subfamily 1 group I member 2 (Homo sapiens) (O75469 whole entry, looked up): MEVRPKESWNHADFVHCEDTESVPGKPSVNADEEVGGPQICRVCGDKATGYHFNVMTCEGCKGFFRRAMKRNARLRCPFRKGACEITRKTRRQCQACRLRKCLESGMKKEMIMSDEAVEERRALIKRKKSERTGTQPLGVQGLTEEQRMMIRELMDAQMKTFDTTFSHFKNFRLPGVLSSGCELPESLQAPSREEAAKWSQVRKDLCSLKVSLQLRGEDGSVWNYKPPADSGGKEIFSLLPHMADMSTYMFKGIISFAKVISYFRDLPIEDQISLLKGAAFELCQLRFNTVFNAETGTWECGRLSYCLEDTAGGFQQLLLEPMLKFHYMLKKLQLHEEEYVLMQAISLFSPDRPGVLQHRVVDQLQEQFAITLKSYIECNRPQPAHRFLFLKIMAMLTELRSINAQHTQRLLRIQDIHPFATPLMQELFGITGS
# How it was run: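 PXR-Luc HepG2 cells (CYP3A4 promoter-driven luciferase) were seeded in medium with 5% charcoal-stripped FBS, left 5 hr at 37 C, then exposed to compounds in DMSO for 24 hr. Luminescence was read after ONE-Glo addition.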
# [7] = biological target: Acetylcholinesterase (Homo sapiens) (UniProt P22303); assay: Acetylcholinesterase (AChE) small molecule antagonists: colormetric cell-based qHTS assay (AID 1347395; calls by dose curve; note: nearly all actives have a fitted effect of over 30% in size; note: potency is the fitted concentration of half-maximal effect)
# Sequence of Acetylcholinesterase (Homo sapiens) (P22303 whole entry, looked up): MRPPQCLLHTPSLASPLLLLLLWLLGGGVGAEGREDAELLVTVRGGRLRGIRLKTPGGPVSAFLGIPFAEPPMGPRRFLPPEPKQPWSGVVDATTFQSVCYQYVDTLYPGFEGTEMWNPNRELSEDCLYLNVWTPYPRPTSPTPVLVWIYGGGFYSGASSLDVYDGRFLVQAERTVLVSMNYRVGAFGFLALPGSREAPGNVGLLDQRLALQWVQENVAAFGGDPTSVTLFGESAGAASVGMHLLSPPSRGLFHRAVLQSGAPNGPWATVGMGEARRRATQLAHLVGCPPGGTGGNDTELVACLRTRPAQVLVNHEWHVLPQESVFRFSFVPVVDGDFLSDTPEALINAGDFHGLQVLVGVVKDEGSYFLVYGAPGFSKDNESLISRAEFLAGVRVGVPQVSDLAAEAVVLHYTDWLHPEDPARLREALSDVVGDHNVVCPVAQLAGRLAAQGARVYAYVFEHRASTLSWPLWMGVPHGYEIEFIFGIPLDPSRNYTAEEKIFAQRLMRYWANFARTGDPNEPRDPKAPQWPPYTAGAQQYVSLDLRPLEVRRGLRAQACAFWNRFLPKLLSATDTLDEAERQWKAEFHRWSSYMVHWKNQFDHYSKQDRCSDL
# How it was run: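 In this cell-based qHTS, attached SH-SY5Y cells were treated with test chemicals for 30 min, after which acetylthiocholine hydrolysis was followed by DTNB colour development over 90 min at 37 C.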
# [8] = biological target: Acetylcholinesterase (Homo sapiens) (UniProt P22303); assay: Acetylcholinesterase (AChE) small molecule antagonists: enzyme-based qHTS assay (AID 1347397; calls by dose curve; note: nearly all actives have a fitted effect of over 55% in size; note: potency is the fitted concentration of half-maximal effect); details: Potency: AChE enzyme activity inhibition
# How it was run: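 Enzyme inhibition was scored from DTNB-detected thiocholine formed by recombinant human AChE acting on acetylthiocholine. The 30 min compound preincubation and 10 min substrate reaction were both run at room temperature, with DMSO as vehicle control.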
# [9] = biological target: Acetylcholinesterase (Homo sapiens) (UniProt P22303); assay: Acetylcholinesterase (AChE) small molecule antagonists: fluorescence cell-based qHTS assay (AID 1347398; calls by dose curve; note: nearly all actives have a fitted effect of over 50% in size; note: potency is the fitted concentration of half-maximal effect); details: Potency: AChE activity
# How it was run: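 Endogenous acetylcholinesterase of SH-SY5Y neuroblastoma cells is measured in situ. After overnight attachment and 30 min compound exposure, cells receive acetylthiocholine and Thiolite Green; fluorescence is read after 40 min at room temperature.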
# [10] = biological target: Acetylcholinesterase (Homo sapiens) (UniProt P22303); assay: Acetylcholinesterase (AChE) small molecule antagonists: enzyme-based qHTS assay with human liver microsomes (AID 1347399; calls by dose curve; note: nearly all actives have a fitted effect of over 60% in size); details: Potency: qHTS inhibition
# How it was run: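 Recombinant human AChE (50 mU/mL in the enzyme mix) and human liver microsomes (0.25 mg/mL final) were preincubated with compound and NADPH (0.25 mg/mL final) for 30 min at 37 C. Acetylthiocholine/DTNB was then added; thiocholine was read colorimetrically after 10 min at room temperature.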
# [11] = biological target: Cytochrome P450 2D6 (Homo sapiens) (UniProt P10635); assay: Cytochrome P450 Family 2 Subfamily D Member 6 (CYP2D6) small molecule antagonists: luciferase reporter qHTS assay (AID 1671196); note: nearly all actives have a fitted effect of over 50% in size; note: potency is the fitted concentration of half-maximal effect
# Sequence of Cytochrome P450 2D6 (Homo sapiens) (P10635 whole entry, looked up): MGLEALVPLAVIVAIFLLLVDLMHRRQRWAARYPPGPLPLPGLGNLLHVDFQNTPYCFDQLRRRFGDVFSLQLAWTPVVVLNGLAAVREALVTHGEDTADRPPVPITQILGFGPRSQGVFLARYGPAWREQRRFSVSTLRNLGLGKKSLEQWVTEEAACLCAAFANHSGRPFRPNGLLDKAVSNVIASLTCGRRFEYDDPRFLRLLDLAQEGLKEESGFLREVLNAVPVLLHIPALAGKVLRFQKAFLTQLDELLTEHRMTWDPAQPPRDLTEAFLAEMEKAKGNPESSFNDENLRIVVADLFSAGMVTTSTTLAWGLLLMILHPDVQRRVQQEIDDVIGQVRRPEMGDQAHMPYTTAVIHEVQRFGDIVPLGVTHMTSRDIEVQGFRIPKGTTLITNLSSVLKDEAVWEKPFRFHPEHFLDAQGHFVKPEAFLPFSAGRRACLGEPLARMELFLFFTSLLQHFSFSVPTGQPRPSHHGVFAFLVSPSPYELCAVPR
# How it was run: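 CYP2D6 enzyme–substrate mix was held with compound for 10 min at room temperature, then NADPH regeneration solution was added and the reaction ran 1 h at room temperature. Luciferin product was detected by luminescence after 20 min with detection reagent.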
# [12] = biological target: Cytochrome P450 2C19 (Homo sapiens) (UniProt P33261); assay: Cytochrome P450 Family 2 Subfamily C Member 19 (CYP2C19) small molecule antagonists: luciferase reporter qHTS assay (AID 1671197); note: nearly all actives have a fitted effect of over 65% in size; note: potency is the fitted concentration of half-maximal effect
# Sequence of Cytochrome P450 2C19 (Homo sapiens) (P33261 whole entry, looked up): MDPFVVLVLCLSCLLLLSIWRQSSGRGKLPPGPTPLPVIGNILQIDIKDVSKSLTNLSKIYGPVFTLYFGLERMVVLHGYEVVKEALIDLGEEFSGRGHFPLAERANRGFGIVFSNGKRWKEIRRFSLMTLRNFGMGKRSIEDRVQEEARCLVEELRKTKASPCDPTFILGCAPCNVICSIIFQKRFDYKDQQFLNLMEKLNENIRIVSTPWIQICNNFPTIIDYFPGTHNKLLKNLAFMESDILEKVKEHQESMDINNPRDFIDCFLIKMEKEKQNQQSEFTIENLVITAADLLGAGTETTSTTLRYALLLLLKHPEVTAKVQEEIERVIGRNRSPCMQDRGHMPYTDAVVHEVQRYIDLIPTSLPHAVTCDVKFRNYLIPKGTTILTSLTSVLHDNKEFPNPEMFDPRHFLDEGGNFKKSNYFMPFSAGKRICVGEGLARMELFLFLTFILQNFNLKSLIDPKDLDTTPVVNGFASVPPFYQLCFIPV
# How it was run: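 Quantitative high-throughput screen of the Tox21 library using CYP2C19 with proluciferin substrate. Reaction: NADPH regeneration, 37C, 1 h, after 10 min compound preincubation at room temperature. Readout: luminescence.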
# [13] = biological target: Cytochrome P450 2C9 (Homo sapiens) (UniProt P11712); assay: Cytochrome P450 Family 2 Subfamily C Member 9 (CYP2C9) small molecule antagonists: luciferase reporter qHTS assay (AID 1671198); note: nearly all actives have a fitted effect of over 50% in size; note: potency is the fitted concentration of half-maximal effect
# Sequence of Cytochrome P450 2C9 (Homo sapiens) (P11712 whole entry, looked up): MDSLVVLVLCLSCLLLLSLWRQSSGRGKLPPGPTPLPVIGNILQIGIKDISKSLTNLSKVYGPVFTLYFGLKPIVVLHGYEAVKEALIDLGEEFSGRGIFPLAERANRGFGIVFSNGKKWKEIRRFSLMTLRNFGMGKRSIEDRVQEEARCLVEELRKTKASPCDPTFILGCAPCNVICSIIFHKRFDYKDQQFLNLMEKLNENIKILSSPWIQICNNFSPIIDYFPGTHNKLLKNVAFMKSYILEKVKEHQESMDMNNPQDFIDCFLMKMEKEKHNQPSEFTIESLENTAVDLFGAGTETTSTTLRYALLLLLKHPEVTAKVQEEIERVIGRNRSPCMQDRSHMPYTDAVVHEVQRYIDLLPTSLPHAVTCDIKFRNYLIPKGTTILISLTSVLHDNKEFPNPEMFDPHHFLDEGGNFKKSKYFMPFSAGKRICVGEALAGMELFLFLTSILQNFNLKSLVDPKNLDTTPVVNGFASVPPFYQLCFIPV
# How it was run: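 P450-Glo proluciferin substrate with CYP2C9 enzyme; 10 min RT preincubation, then NADPH regeneration 1 h at 37C; luciferin detection reagent 20 min RT, luminescence in relative luminescence units.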
# [14] = biological target: Cytochrome P450 1A2 (Homo sapiens) (UniProt P05177); assay: Cytochrome P450 Family 1 Subfamily A Member 2 (CYP1A2) small molecule antagonists: luciferase reporter qHTS assay (AID 1671199); note: nearly all actives have a fitted effect of over 50% in size; note: potency is the fitted concentration of half-maximal effect
# Sequence of Cytochrome P450 1A2 (Homo sapiens) (P05177 whole entry, looked up): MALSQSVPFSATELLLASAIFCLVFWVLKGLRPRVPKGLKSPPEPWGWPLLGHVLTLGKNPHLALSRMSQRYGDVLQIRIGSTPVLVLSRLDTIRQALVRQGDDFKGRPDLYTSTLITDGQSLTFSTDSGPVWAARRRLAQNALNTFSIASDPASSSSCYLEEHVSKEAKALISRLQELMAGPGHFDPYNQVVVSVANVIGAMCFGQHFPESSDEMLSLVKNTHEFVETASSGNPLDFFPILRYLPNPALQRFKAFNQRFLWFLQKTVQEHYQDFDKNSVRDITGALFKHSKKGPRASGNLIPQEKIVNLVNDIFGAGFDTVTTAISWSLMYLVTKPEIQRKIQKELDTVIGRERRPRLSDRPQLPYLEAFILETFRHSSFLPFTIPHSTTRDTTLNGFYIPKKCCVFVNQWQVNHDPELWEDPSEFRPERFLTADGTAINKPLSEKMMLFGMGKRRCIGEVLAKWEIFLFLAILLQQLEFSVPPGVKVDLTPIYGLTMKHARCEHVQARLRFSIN
# How it was run: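 Human CYP1A2 activity measured with a P450-Glo proluciferin substrate; compounds in DMSO preincubated 10 min at room temperature with enzyme-substrate mix, then NADPH regeneration system added for 1 h. Luciferin detection reagent, 20 min, luminescence read.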
# [15] = biological target: Voltage-gated inwardly rectifying potassium channel KCNH2 (Homo sapiens) (UniProt Q12809); assay: Human Ether-a-go-go-Related Gene (hERG) channel small molecule antagonists: fluorescence cell-based qHTS assay (AID 1671200); note: nearly all actives have a fitted effect of over 50% in size; note: potency is the fitted concentration of half-maximal effect
# Sequence of Voltage-gated inwardly rectifying potassium channel KCNH2 (Homo sapiens) (Q12809 whole entry, looked up): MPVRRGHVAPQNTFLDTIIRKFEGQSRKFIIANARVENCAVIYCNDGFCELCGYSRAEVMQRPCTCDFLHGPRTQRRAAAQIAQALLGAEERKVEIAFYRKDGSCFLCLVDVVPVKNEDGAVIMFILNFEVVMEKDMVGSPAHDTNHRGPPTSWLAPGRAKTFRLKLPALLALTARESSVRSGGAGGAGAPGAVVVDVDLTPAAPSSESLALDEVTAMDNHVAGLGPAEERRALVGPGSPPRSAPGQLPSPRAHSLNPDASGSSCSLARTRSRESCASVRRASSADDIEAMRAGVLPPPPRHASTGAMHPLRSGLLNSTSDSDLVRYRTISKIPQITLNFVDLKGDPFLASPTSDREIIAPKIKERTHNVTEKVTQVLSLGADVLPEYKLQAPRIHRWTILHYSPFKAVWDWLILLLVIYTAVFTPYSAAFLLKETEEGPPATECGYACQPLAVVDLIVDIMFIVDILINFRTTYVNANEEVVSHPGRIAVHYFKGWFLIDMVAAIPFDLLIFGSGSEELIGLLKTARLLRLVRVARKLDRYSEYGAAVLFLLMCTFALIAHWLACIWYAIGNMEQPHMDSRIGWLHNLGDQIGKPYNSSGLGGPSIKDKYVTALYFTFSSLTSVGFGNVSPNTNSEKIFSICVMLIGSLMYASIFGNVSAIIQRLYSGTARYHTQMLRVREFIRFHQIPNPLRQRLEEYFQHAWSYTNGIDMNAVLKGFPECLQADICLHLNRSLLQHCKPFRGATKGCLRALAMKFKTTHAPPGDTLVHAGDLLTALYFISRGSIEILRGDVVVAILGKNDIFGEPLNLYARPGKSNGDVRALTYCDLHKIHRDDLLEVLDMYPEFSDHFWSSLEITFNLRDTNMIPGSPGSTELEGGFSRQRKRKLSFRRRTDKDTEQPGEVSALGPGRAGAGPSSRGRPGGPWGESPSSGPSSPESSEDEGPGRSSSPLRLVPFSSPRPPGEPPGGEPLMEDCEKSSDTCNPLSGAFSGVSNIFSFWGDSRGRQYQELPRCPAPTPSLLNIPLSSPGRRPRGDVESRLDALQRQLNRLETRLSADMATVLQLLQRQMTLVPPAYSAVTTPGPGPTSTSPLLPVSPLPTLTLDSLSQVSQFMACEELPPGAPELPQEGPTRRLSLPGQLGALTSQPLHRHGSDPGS
# How it was run: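 Cell line hERG-U2OS; dye FluxOR II, 1 h RT dark; Tl+ stimulus; ex 480/em 540 nm, read each second for 2 min.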
# [16] = biological target: Cytochrome P450 3A4 (Homo sapiens) (UniProt P08684); assay: Cytochrome P450 Family 3 Subfamily A Member 4 (CYP3A4) small molecule antagonists: luciferase reporter qHTS assay (AID 1671201); note: nearly all actives have a fitted effect of over 50% in size; note: potency is the fitted concentration of half-maximal effect
# Sequence of Cytochrome P450 3A4 (Homo sapiens) (P08684 whole entry, looked up): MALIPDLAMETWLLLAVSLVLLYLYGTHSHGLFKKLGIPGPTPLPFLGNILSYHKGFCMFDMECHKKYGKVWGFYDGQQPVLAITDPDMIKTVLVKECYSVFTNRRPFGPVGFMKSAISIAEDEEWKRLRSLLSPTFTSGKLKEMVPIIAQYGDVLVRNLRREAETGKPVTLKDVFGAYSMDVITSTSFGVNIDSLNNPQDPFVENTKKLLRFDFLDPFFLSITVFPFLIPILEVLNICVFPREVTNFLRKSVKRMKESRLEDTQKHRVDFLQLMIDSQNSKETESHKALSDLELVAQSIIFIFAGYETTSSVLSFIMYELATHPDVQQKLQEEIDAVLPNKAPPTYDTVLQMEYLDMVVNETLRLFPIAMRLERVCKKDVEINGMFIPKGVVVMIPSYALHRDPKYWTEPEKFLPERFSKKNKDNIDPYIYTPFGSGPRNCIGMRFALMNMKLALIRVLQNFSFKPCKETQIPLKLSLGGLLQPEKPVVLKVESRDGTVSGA
# How it was run: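 Room-temperature assay throughout: 10 min compound–enzyme/substrate preincubation, 1 h reaction after NADPH regeneration solution, 20 min detection. Luciferin formed from proluciferin substrate is quantified by luminescence.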
# [17] = biological target: Nuclear receptor subfamily 1 group I member 2 (Rattus norvegicus) (UniProt Q9R1A7); assay: Rat pregnane X receptor (rPXR) activation by small molecules, qHTS assay (AID 1346983); details: rPXR luciferase reporter cells, One-Glo luminescence, 24 h; max activation: stronger effect = higher value; note: nearly all actives have a fitted effect of over 20% in size
# How it was run: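 Cell-based rPXR activation assay: rPXR cells, 2,000 per well, rested 5hr at 37 C, then exposed to compounds in DMSO for 24 hr at 37 C. Luciferase activity read by One-Glo luminescence after 30 min at room temperature.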
# [18] = biological target: Nuclear receptor subfamily 1 group I member 2 (Homo sapiens) (UniProt O75469); assay: CYP3A4 induction through human pregnane X receptor (PXR) by small molecules, qHTS assay (AID 1346984); note: nearly all actives have a fitted effect of over 40% in size
# How it was run: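 DPX-2 cells (HepG2 co-transfected with PXR and CYP3A4 promoter-luciferase) treated with compounds 24 h at 37C; luciferin-IPA CYP3A4 substrate 3uM final added for 3 h, then One-Glo; luminescence read. qHTS format.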
# [19] = biological target: Nuclear receptor subfamily 1 group I member 2 (Homo sapiens) (UniProt O75469); assay: Human pregnane X receptor (PXR) activation by small molecules, qHTS assay (AID 1346985); note: nearly all actives have a fitted effect of over 40% in size
# How it was run: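 DPX-2 cells (HepG2 co-transfected with a PXR response element and a CYP3A4-promoter luciferase construct) were seeded at 2,000 per well, rested 5 hr at 37C, then exposed to DMSO-dissolved compounds for 24 hr. Activation was read as luciferase luminescence.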
Compound,Potency [1],Potency [2],Potency [3],Potency [4],Potency [5],Potency [6],Potency [7],Potency [8],Potency [9],Potency [10],Potency [11],Potency [12],Potency [13],Potency [14],Potency [15],Potency [16],max activation [17],Potency [18],Potency [19]
CC(C)[C@@H](Nc1ccc(C(F)(F)F)cc1Cl)C(=O)OC(C#N)c1cccc(Oc2ccccc2)c1 (stereo partly specified),inactive,inactive,inactive,inactive,inactive,7.42 µM (active),inactive,inactive,inactive,inactive,inactive,10.8 µM (active),6.09 µM (active),inactive,inactive,–,–,–,–
CCCCCCCCCCCCCCn1cc[n+](C)c1,12.2 µM (active) and 27 µM (active),43.4 µM (active) and inactive,4.34 µM (active) and 8.54 µM (active) and 61.1 µM (active),inactive,61.3 µM (active) and 67.8 µM (active) and 54.4 µM (active),3.86 µM (active) and 4.28 µM (active) and 21.7 µM (active),63.4 µM (active) and 70.2 µM (active) and inactive,50.4 µM (active) and 70.2 µM (active) and inactive,20.1 µM (active) and 31.4 µM (active) and inactive,inactive,1.13 µM (active) and 1.25 µM (active),40 µM (active) and 78.8 µM (active),11.3 µM (active),40 µM (active) and 62.6 µM (active),3.9 µM (active) and 6.84 µM (active) and inactive,40 µM (active),–,–,–
CC(Cl)CCl (stereo unspecified),inactive,inactive,inactive,inactive,inactive,inactive,inactive,inactive,inactive,inactive,inactive,70.8 µM (active),inactive,inactive,inactive,inactive,–,–,–
[F][Sn]([c]1ccccc1)([c]1ccccc1)[c]1ccccc1,0.0863 µM (active),193 nM (active),0.0433 µM (active),0.0611 µM (active),1.22 µM (active),0.077 µM (active),inactive,inactive,inactive,inactive,2.83 µM (active),3.99 µM (active),2 µM (active),inactive,3.09 µM (active),–,–,–,–
S=C=Nc1ccccc1,inactive,inactive,inactive,inactive,inactive,63.1 µM (active),inactive,inactive,inactive,inactive,73.3 µM (active),36.7 µM (active),65.3 µM (active),32.7 µM (active),inactive,32.7 µM (active),–,–,–
O=S(=O)(NS(=O)(=O)C(F)(F)F)C(F)(F)F,60.9 µM (active),inactive,48.4 µM (active),inactive,inactive,60.9 µM (active),inactive,inactive,inactive,inactive,0.447 µM (active),39.8 µM (active),6.31 µM (active),44.7 µM (active),38.8 µM (active),–,–,–,–
O=NN(CCO)CCO,inactive,inactive,inactive,inactive,inactive,inactive,inactive,inactive,inactive,inactive,inactive,78.4 µM (active),inactive,inactive,inactive,inactive,–,–,–
[O-][Cl+3]([O-])([O-])O,inactive,inactive,inactive,inactive,inactive,inactive,inactive,inactive,inactive,inactive,inactive,inactive,inactive,inactive,inactive,inactive,–,–,–
O=Cc1ccccc1,inactive,inactive,inactive,inactive,inactive,inactive,inactive,inactive,inactive,inactive,inactive,inactive,inactive,inactive,inactive,inactive,–,–,–
CO/N=C(/C1=NOCCO1)c1ccccc1Oc1ncnc(Oc2ccccc2Cl)c1F,9.68 µM (active),inactive,1.72 µM (active),inactive,30.6 µM (active),27.3 µM (active),inactive,inactive,inactive,inactive,inactive,7.96 µM (active),11.2 µM (active),25.2 µM (active),inactive,–,–,–,–
CC1CCCC1,inactive,inactive,inactive,inactive,inactive,inactive,inactive,inactive,inactive,inactive,inactive,17.6 µM (active),8.8 µM (active),39.3 µM (active),inactive,27.8 µM (active),–,–,–
c1ccc2nc(N3CCNCC3)ccc2c1,inactive,inactive,inactive,inactive,inactive,inactive,inactive,inactive,inactive,inactive,inactive,inactive,inactive,1.23 µM (active),inactive,–,–,–,–
CN=C=O,inactive,inactive,inactive,inactive,inactive,inactive,inactive,inactive,inactive,inactive,57.2 µM (active),inactive,inactive,36.1 µM (active),inactive,inactive,–,–,–
[O]=[Cr](=[O])([OH])[O][Cr](=[O])(=[O])[OH],8.71 µM (active) and 6.1 µM (active),9.78 µM (active) and 13.7 µM (active),7.77 µM (active) and 15.3 µM (active),inactive,5.5 µM (active) and 4.85 µM (active),8.71 µM (active) and 9.67 µM (active),inactive,inactive,inactive,inactive,inactive,inactive,–,inactive,inactive,inactive,-13.2% (inactive) and 6.2% (inactive),inactive,inactive
